DAX1 inh-1 = DAX1 (NR0B1) inhibitors on StAR promoter, primary screen, cell-based, luminescence, SF-1 (NR5A1), full-length DAX-1. HEK293T StAR-luciferase reporter, SF-1/DAX-1 repression relief. inhibition, % at 6.8 µM. 1.1% of 370,000 active. AID 652010, 2013;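 active = inhibition above the mean over all tested compounds plus 3 SD, cut at about 3.6% in these data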;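 note: 0% = DAX-1 cells with DMSO and 100% = cells lacking DAX-1 with DMSO; higher inhibition means more luminescence from relief of DAX-1 repression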
hgDAF12 agonist = H. glycines DAF-12 receptor agonists, primary screen, cell-based, luminescence, HEK293, GAL4 fusion, UAS-luciferase | Nuclear hormone receptor DAF-12 (Heterodera glycines), GAL4 fusion | HEK293 GAL4-hgDAF12 UAS-luciferase reporter, agonist luminescence; normalized to butyrate control | activation, % at 6.8 µM | 1.8% of 370,000 active;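 active = activation above a cutoff set at the mean of all screened compounds plus 3 SD, cut at about 10% in these data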;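 note: 0% = DMSO wells and 100% = sodium butyrate wells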
Wee1 degr inh = Wee1 degradation inhibitors, primary screen, cell-based, HeLa, Wee1K328M-luciferase, luminescence | Wee1-like protein kinase (Homo sapiens), P30291 | HeLa Luc-Wee1K328M stability; 100% = proteasome inhibitor MG132 effect | reporter increase, % at 5 µM | 1.2% of 220,000 active;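 active = activation above the mean of all tested compounds plus 3 SD, set per screening run, cut at about 8.8% in these data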;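 note: cells exposed to compound for 20 h before luminescence read; 0% = DMSO alone and 100% = MG132 at 30 µM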
hcDAF-12 act = H. contortus DAF-12 nuclear receptor activators, primary screen, cell-based, luminescence, HEK293, lit1-tk-luc reporter | activation, % at 6.8 µM | 1.4% of 370,000 active | HEK293 hcDAF-12 lit1-tk-luc reporter; 0% DMSO, 100% Δ7-dafachronic acid;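 active = activation above the mean of all tested compounds plus 3 SD, cut at about 5.5% in these data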;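 note: 100% = response to 3 µM Δ7-dafachronic acid high control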
ssDAF-12 act = S. stercoralis DAF-12 nuclear receptor activators, primary screen, cell-based, luminescence, HEK293, GRIP1 co-expression, lit1-tk-luc | Nuclear hormone receptor DAF-12 (Strongyloides stercoralis) | HEK293 ssDAF-12/GRIP1 lit1-tk-luc reporter; % of 3 µM dafachronic acid response | activation, % at 6.8 µM | 1% of 370,000 active | AID 652126, 2013;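 active = activation above the mean over all tested compounds plus 3 SD, cut at about 0.9% in these data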;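 note: 0% = DMSO-only wells and 100% = 3 µM delta7-dafachronic acid wells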
DAX1 inh-2 = DAX1 (NR0B1) inhibitors, primary screen, cell-based, HEK293, Gal4-DAX1, luciferase luminescence. Nuclear receptor subfamily 0 group B member 1 (Homo sapiens), P51843. HEK293 Gal4-DAX1 luciferase reporter. inhibition, % at 6.75 µM. 0.99% of 340,000 active;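 active = inhibition above the mean over all tested compounds plus 3 SD, cut at about 4.2% in these data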;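 note: 0% = DAX1-transfected cells with DMSO and 100% = empty-vector control cells with DMSO; inhibition shows as a rise in luminescence from relieved DAX1 repression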
Target sequence (P51843 207-470 limits assumed): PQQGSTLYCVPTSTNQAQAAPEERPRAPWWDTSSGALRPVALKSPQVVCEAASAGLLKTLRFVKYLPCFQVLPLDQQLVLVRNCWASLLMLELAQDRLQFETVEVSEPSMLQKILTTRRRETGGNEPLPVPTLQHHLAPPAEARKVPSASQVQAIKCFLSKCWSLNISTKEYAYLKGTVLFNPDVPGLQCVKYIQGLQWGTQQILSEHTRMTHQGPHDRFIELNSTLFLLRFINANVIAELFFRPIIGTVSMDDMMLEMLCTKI
Numbers without * were called inactive; / = not tested or not shown. The list is not random: actives were taken first. Their share in the collection is about 4.6%.

SMILES | DAX1 inh-1 | hgDAF12 agonist | Wee1 degr inh | hcDAF-12 act | ssDAF-12 act | DAX1 inh-2
COc1cc(C=O)ccc1OCc1ccccc1Br | 1 | 5 | 2 | 6.2* | 0 | -1
CCCNC(=O)c1cc(C2CCCN(S(=O)(=O)c3ccccc3)C2)on1 (configuration not stated) | -1 | 0 | / | -3 | -1 | /
O=C1O[C@@H](c2ccccc2)C[C@@H](O)C(=O)CCCc2ccccc21 | 2 | -2 | / | 0 | -1 | /
O=C(Cc1ccccc1[N+](=O)[O-])NC1CCN(Cc2ccccc2)CC1 | 0 | 2 | / | 3 | 1.5* | 0
O=C1C(C2=NC(c3ccccn3)C3C(=O)N(c4ccccc4)C(=O)C23)=C(O)c2ccccc21 (configuration not stated) | 0 | -1 | -4 | -2 | -1 | 4.3*
O=c1[nH]c(S)nc2sc3c(c12)CCCC3 | / | / | 0 | / | / | 0
Cc1ccc(S(=O)(=O)N2CCCc3nc(-c4ccc(F)cc4)ccc32)cc1 | 0 | 1 | / | -1 | 0 | /
Cc1ccc2occ(/C=N/NC(=O)[C@@H](N)Cc3ccccc3)c(=O)c2c1 | 0 | 4 | -2 | 0 | -1 | 5.3*
CC(Sc1nnc(C(C)Oc2ccccc2F)o1)C(=O)NCc1ccc2c(c1)OCO2 (configuration not stated) | -1 | -1 | / | -1 | -2 | 0
Cc1cc(C)cc(NC(=O)CCc2c(C)nn(-c3ccc(N4CCCCC4)nn3)c2C)c1 | 4.1* | 8 | / | 0 | 0 | 0
CCOc1ccccc1CN1CCN(S(=O)(=O)CC)CC1 | 0 | -1 | 1 | 0 | -1 | 1
CCOC(=O)Cc1c(C)nc2cc(-c3ccc(Cl)cc3)[nH]n2c1=O | 0 | 1 | 0 | 0 | -1 | 2
CCC(=O)N1CCc2cc(Br)c(S(=O)(=O)N3CCCC(C(=O)NC(C)(C)C)C3)cc21 (configuration not stated) | 0 | -3 | / | 0 | -1 | /
CCOc1ccc(N(CC(=O)Nc2ccc(F)c(F)c2)S(=O)(=O)c2c(C)noc2C)cc1 | 1 | -1 | -2 | -1 | -1 | 4.4*
CC(=O)NC(CC(=O)OCC(=O)c1c(N)n(CC(C)C)c(=O)n(C)c1=O)c1ccccc1 (configuration not stated) | -3 | -1 | / | 0 | -1 | -2
CCOC(=O)[C@]12CCCCC/C=C\1N(Cc1ccc(OC)cc1)C(=O)[C@H]2CC(=O)N1CCC(c2ccccc2)CC1 | 0 | -2 | / | 2 | -1 | /
CC1Cc2cc(S(=O)(=O)N3CCC(C(=O)N(C)Cc4ccccc4)CC3)ccc2N1C(=O)C1CC1 (configuration not stated) | -1 | -3 | / | -3 | -2 | 0
Cc1oncc1C(=O)Nc1ccc(C(F)(F)F)cc1 | 4.3* | 10 | -2 | 0 | -1 | -1
COCCN(CC1CCCN(C2Cc3ccccc3C2)C1)C(=O)c1cccs1 (configuration not stated) | 1 | 0 | / | 4 | -1 | 0
CCOc1ccc(/C=N/Nc2nc(C)cs2)c(O)c1 | 0 | 1 | / | 5 | 1 | 4.5*
CC(C)CN(C(=O)C1COc2ccccc2O1)c1c(N)n(CC(C)C)c(=O)[nH]c1=O (configuration not stated) | 0 | 0 | / | 0 | -1 | 3
COc1ccc(/C=C2\C(=O)c3ccccc3OC2c2ccccc2)cc1 (configuration not stated) | -1 | 6 | 10* | -2 | -2 | 1
CC(=O)c1csc(Nc2ccccc2Cl)n1 | 0 | 7 | 3 | 1 | -1 | 8.7*
COc1ccc(OC)c(/C=C/C(=O)Nc2ccc(OC)nc2)c1 | -1 | 1 | -1 | 0 | -2 | 5.6*
COc1cccc(-c2cnc3c(NC=O)cc(-c4ccccc4Oc4ccccc4)cn23)c1 | -1 | -2 | / | 0 | -2 | /
SMILES | DAX1 inh-1 | hgDAF12 agonist | Wee1 degr inh | hcDAF-12 act | ssDAF-12 act | DAX1 inh-2
COc1ccc2cc3cc(C(=O)NCCCN4CCc5ccccc5C4)sc3nc2c1 | 1 | 5 | 3 | 1 | 0 | 1
Cc1ccc(-c2nc3ccccc3s2)cc1NC(=O)c1cc(-n2cnnc2)ccc1Cl | 2 | 10* | -3 | 5 | -1 | 0
OC(c1ccc(F)cc1)c1nc(-c2cncnc2)cs1 (configuration not stated) | -1 | 1 | / | -1 | -1 | /
CN(C)C(=O)c1cccc(-c2cnc3c(NC=O)cc(-c4ccccc4Cl)cn23)c1 | 3 | 12* | / | -2 | -1 | /
Cc1cc(C)c(NC(=O)CN2CCN(c3ccccn3)CC2)c(C)c1 | 0 | -1 | / | 1 | -2 | 2
CCCCN(CC)S(=O)(=O)c1ccc(C(=O)Nc2nnc(CSC)o2)cc1 | -1 | 1 | -1 | 0 | 0 | 1
CC(=O)OC[C@@H]1CN(Cc2ccccc2)C[C@H](n2cnc3c(N4CCOCC4)ncnc32)O1 | 0 | 2 | / | 1 | -1 | /
O=C(OCC(=O)N1CCc2ccccc2C1)c1ccc(F)cc1Cl | 1 | 11* | / | 0 | -1 | 1
CCOC(=O)c1[nH]c2ccccc2c1NC(=O)Nc1ccc(OC)cc1 | 0 | 2 | -1 | 4 | 0.9* | 1
CN(CC(=O)Nc1ccc(F)c(F)c1F)C(=O)c1ccc(-n2cncn2)c([N+](=O)[O-])c1 | 0 | -3 | / | -1 | -1 | 0
COC(=O)c1c(N)c2ccccc2[nH]c1=O | 0 | 1 | 0 | 1 | -1 | 1
COc1ccccc1NC(=O)COc1ccccc1C(=O)c1cnn(-c2ccccc2)c1 | 1 | 13* | 0 | 2 | 0 | -1
O=C1C(=O)N(c2cccc(Cl)c2)C(c2ccccc2[N+](=O)[O-])/C1=C(\O)c1ccccc1 (configuration not stated) | / | / | -2 | / | / | -1
Nc1c(-c2ccccc2)cnn1-c1ccc(C(=O)O)cc1 | 2 | 12* | 3 | 3 | 0 | 0
CCCC(=O)Nc1ccc2c(c1)nc(CN1CCCC1)n2C | 0 | 0 | 1 | 0 | 0 | 0
O=C(Nc1nc2ccc(S(=O)(=O)N3CCCCC3)cc2s1)C1CCCO1 (configuration not stated) | 1 | 0 | -1 | -1 | -1 | 1
CC(NC(=O)C12CC3CC(CC(O)(C3)C1)C2)c1ccccc1 (configuration not stated) | 0 | -2 | / | -1 | -1 | 5.7*

Compound activity as filed in PubChem BioAssay.
